Measured values as given in publication PMC12820563, “FoxP3 forms a head-to-head dimer in vivo and stabilizes its multimerization on adjacent microsatellites”.
In all, about 16,000 sequences were measured (“rpm ratio (pull-down/input)”: median about 0.5, highest 2% from about 5.5 on). Only a selection was taken, and the highest values are over-represented in it overall.

Each sequence was assayed against T1, MBP-FoxP3dN (Mus musculus, UniProt Q99JB6 188-423) (assay: PD-seq (MBP pull-down with sequencing); 20 mM Tris-HCl pH 7.5, 100 mM NaCl, 1.5 mM MgCl2, 0.4 uM protein, 0.1 uM dsDNA library, 30 min, room temperature, amylose pull-down; high values mean tight binding). Conditions: protein: recombinant; tags: His6-MBP; chain copies: 2; dsDNA, one strand shown.
T1 sequence: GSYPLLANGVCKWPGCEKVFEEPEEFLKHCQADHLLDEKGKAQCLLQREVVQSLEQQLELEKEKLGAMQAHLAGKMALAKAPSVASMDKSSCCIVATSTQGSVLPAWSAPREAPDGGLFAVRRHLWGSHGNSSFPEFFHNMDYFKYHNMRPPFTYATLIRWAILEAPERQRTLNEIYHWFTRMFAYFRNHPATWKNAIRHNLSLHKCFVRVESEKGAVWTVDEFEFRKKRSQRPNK
Procedure, shortened: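 A fragment of mouse FoxP3 or FoxP1 without its N-terminus, carrying a His6-MBP tag and produced in E. coli, was combined at 0.4 µM with a 0.1 µM degenerate double-stranded DNA library filled in with Klenow. The mixture sat for 30 min at room temperature in Tris pH 7.5 buffer containing NaCl and MgCl2. Protein–DNA complexes were captured on amylose resin, washed three times, and the DNA was freed with proteinase K, barcoded by PCR and sequenced on Illumina. Binding is expressed as reads-per-million enrichment of pull-down over input, with replicates pooled.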
With “GATGATTGTTCTCCCAGCTGATGAATTTTGTGCTTCGAGTAAACAAATTTTCCTAATCTTTCTGTTCAAGCGCCATCTAC” the binding signal was 1.87 RPM ratio (pull-down/input). “GATGATTGTTCTCCCAGCTGATGAATTGTAGACATCGAGTAAACAAATTTTCCTAATCTTTCTGTTCAAGCGCCATCTAC” was tested, and the binding signal was 0.874 RPM ratio (pull-down/input). “GATGATTGTTCTCCCAGCTGATGAATTACGTTGCTCGAGTAAACAAATTTTCCTAATCTTTCTGTTCAAGCGCCATCTAC” was tested, and the binding signal was 1.14 RPM ratio (pull-down/input). With “GATGATTGTTCTCCCAGCTGATGAATTGTATTATTCGAGTAAACAAATTTTCCTAATCTTTCTGTTCAAGCGCCATCTAC” the binding signal was 5.22 RPM ratio (pull-down/input). In the case of “GATGATTGTTCTCCCAGCTGATGAATTGATAGATTCGAGTAAACAAATTTTCCTAATCTTTCTGTTCAAGCGCCATCTAC”, the binding signal is reported as 0.495 RPM ratio (pull-down/input). In the case of “GATGATTGTTCTCCCAGCTGATGAATTTTATGCATCGAGTAAACAAATTTTCCTAATCTTTCTGTTCAAGCGCCATCTAC”, the binding signal is reported as 1.54 RPM ratio (pull-down/input). In the case of “GATGATTGTTCTCCCAGCTGATGAATTGTAGCTCTCGAGTAAACAAATTTTCCTAATCTTTCTGTTCAAGCGCCATCTAC”, the binding signal is reported as 0.791 RPM ratio (pull-down/input). In the case of “GATGATTGTTCTCCCAGCTGATGAATTAATTGTCTCGAGTAAACAAATTTTCCTAATCTTTCTGTTCAAGCGCCATCTAC”, the binding signal is reported as 3.16 RPM ratio (pull-down/input). In the case of “GATGATTGTTCTCCCAGCTGATGAATTGCGGGGGTCGAGTAAACAAATTTTCCTAATCTTTCTGTTCAAGCGCCATCTAC”, the binding signal is reported as 0.984 RPM ratio (pull-down/input). With “GATGATTGTTCTCCCAGCTGATGAATTTCTTTGGTCGAGTAAACAAATTTTCCTAATCTTTCTGTTCAAGCGCCATCTAC” the binding signal was 1.03 RPM ratio (pull-down/input). With “GATGATTGTTCTCCCAGCTGATGAATTGGGTTAGTCGAGTAAACAAATTTTCCTAATCTTTCTGTTCAAGCGCCATCTAC” the binding signal was 0.756 RPM ratio (pull-down/input). “GATGATTGTTCTCCCAGCTGATGAATTCGTATATTCGAGTAAACAAATTTTCCTAATCTTTCTGTTCAAGCGCCATCTAC” was tested, and the binding signal was 2.61 RPM ratio (pull-down/input). “GATGATTGTTCTCCCAGCTGATGAATTGCATCGGTCGAGTAAACAAATTTTCCTAATCTTTCTGTTCAAGCGCCATCTAC” was tested, and the binding signal was 1.43 RPM ratio (pull-down/input). For “GATGATTGTTCTCCCAGCTGATGAATTTGGTTAGTCGAGTAAACAAATTTTCCTAATCTTTCTGTTCAAGCGCCATCTAC”, the binding signal was 2.03 RPM ratio (pull-down/input). In the case of “GATGATTGTTCTCCCAGCTGATGAATTGCAACTCTCGAGTAAACAAATTTTCCTAATCTTTCTGTTCAAGCGCCATCTAC”, the binding signal is reported as 2.79 RPM ratio (pull-down/input). In the case of “GATGATTGTTCTCCCAGCTGATGAATTGGCATTCTCGAGTAAACAAATTTTCCTAATCTTTCTGTTCAAGCGCCATCTAC”, the binding signal is reported as 3.49 RPM ratio (pull-down/input). In the case of “GATGATTGTTCTCCCAGCTGATGAATTGGTATGGTCGAGTAAACAAATTTTCCTAATCTTTCTGTTCAAGCGCCATCTAC”, the binding signal is reported as 1.45 RPM ratio (pull-down/input). In the case of “GATGATTGTTCTCCCAGCTGATGAATTGTGAATGTCGAGTAAACAAATTTTCCTAATCTTTCTGTTCAAGCGCCATCTAC”, the binding signal is reported as 1.32 RPM ratio (pull-down/input). With “GATGATTGTTCTCCCAGCTGATGAATTGCATGATTCGAGTAAACAAATTTTCCTAATCTTTCTGTTCAAGCGCCATCTAC” the binding signal was 1.35 RPM ratio (pull-down/input). For “GATGATTGTTCTCCCAGCTGATGAATTACCCCATTCGAGTAAACAAATTTTCCTAATCTTTCTGTTCAAGCGCCATCTAC”, the binding signal was 0.3 RPM ratio (pull-down/input). “GATGATTGTTCTCCCAGCTGATGAATTCATAGGCTCGAGTAAACAAATTTTCCTAATCTTTCTGTTCAAGCGCCATCTAC” was tested, and the binding signal was 0.321 RPM ratio (pull-down/input). In the case of “GATGATTGTTCTCCCAGCTGATGAATTGCTGCATTCGAGTAAACAAATTTTCCTAATCTTTCTGTTCAAGCGCCATCTAC”, the binding signal is reported as 6.8 RPM ratio (pull-down/input). “GATGATTGTTCTCCCAGCTGATGAATTTGTTTCTTCGAGTAAACAAATTTTCCTAATCTTTCTGTTCAAGCGCCATCTAC” was tested, and the binding signal was 6.78 RPM ratio (pull-down/input). In the case of “GATGATTGTTCTCCCAGCTGATGAATTTGCTTATTCGAGTAAACAAATTTTCCTAATCTTTCTGTTCAAGCGCCATCTAC”, the binding signal is reported as 6.84 RPM ratio (pull-down/input). For “GATGATTGTTCTCCCAGCTGATGAATTGTGTATGTCGAGTAAACAAATTTTCCTAATCTTTCTGTTCAAGCGCCATCTAC”, the binding signal was 5.84 RPM ratio (pull-down/input). For “GATGATTGTTCTCCCAGCTGATGAATTTTTTGCCTCGAGTAAACAAATTTTCCTAATCTTTCTGTTCAAGCGCCATCTAC”, the binding signal was 0.432 RPM ratio (pull-down/input). “GATGATTGTTCTCCCAGCTGATGAATTTTATTATTCGAGTAAACAAATTTTCCTAATCTTTCTGTTCAAGCGCCATCTAC” was tested, and the binding signal was 5.53 RPM ratio (pull-down/input). “GATGATTGTTCTCCCAGCTGATGAATTACGAAAGTCGAGTAAACAAATTTTCCTAATCTTTCTGTTCAAGCGCCATCTAC” was tested, and the binding signal was 0.214 RPM ratio (pull-down/input). With “GATGATTGTTCTCCCAGCTGATGAATTGCATCCCTCGAGTAAACAAATTTTCCTAATCTTTCTGTTCAAGCGCCATCTAC” the binding signal was 4.21 RPM ratio (pull-down/input). For “GATGATTGTTCTCCCAGCTGATGAATTTGCTTCTTCGAGTAAACAAATTTTCCTAATCTTTCTGTTCAAGCGCCATCTAC”, the binding signal was 2.97 RPM ratio (pull-down/input). “GATGATTGTTCTCCCAGCTGATGAATTGTTTCTTTCGAGTAAACAAATTTTCCTAATCTTTCTGTTCAAGCGCCATCTAC” was tested, and the binding signal was 1.93 RPM ratio (pull-down/input). In the case of “GATGATTGTTCTCCCAGCTGATGAATTTAGTTAGTCGAGTAAACAAATTTTCCTAATCTTTCTGTTCAAGCGCCATCTAC”, the binding signal is reported as 2.54 RPM ratio (pull-down/input). For “GATGATTGTTCTCCCAGCTGATGAATTGTTTTGATCGAGTAAACAAATTTTCCTAATCTTTCTGTTCAAGCGCCATCTAC”, the binding signal was 4.03 RPM ratio (pull-down/input). With “GATGATTGTTCTCCCAGCTGATGAATTTTGACCATCGAGTAAACAAATTTTCCTAATCTTTCTGTTCAAGCGCCATCTAC” the binding signal was 0.551 RPM ratio (pull-down/input). “GATGATTGTTCTCCCAGCTGATGAATTCCACCCGTCGAGTAAACAAATTTTCCTAATCTTTCTGTTCAAGCGCCATCTAC” was tested, and the binding signal was 0.242 RPM ratio (pull-down/input). For “GATGATTGTTCTCCCAGCTGATGAATTGGCGGTATCGAGTAAACAAATTTTCCTAATCTTTCTGTTCAAGCGCCATCTAC”, the binding signal was 0.566 RPM ratio (pull-down/input). For “GATGATTGTTCTCCCAGCTGATGAATTGCCGCATTCGAGTAAACAAATTTTCCTAATCTTTCTGTTCAAGCGCCATCTAC”, the binding signal was 7.28 RPM ratio (pull-down/input). With “GATGATTGTTCTCCCAGCTGATGAATTGCGCATGTCGAGTAAACAAATTTTCCTAATCTTTCTGTTCAAGCGCCATCTAC” the binding signal was 6.5 RPM ratio (pull-down/input). With “GATGATTGTTCTCCCAGCTGATGAATTGGAGCTGTCGAGTAAACAAATTTTCCTAATCTTTCTGTTCAAGCGCCATCTAC” the binding signal was 0.312 RPM ratio (pull-down/input). In the case of “GATGATTGTTCTCCCAGCTGATGAATTTGGCATTTCGAGTAAACAAATTTTCCTAATCTTTCTGTTCAAGCGCCATCTAC”, the binding signal is reported as 6.16 RPM ratio (pull-down/input).
